The supplement of paper PMC8728848
Many of the other results were omitted from the sample, so the strongest signals are more common in it than they were.

Key:
Assay in all cases: glycan array binding signal (z-score within array); higher = stronger binding
Conditions in all cases: glycan notation: IUPAC condensed, linker removed
Fuc(a1-2)Gal(b1-4)Glc6S = target: Fuc(a1-2)Gal(b1-4)Glc6S
Outline: (§1)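 Glycan array binding is given as a within-array Z-score, which can be read as non-binding when negative. The arrays, 3228 of them, came from the Consortium for Functional Glycomics database and were retained only where the protein sequence was available. Z-scores were averaged across arrays of the same protein sequence at different concentrations or buffers and across linkers.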

[1] = target: Fuc(a1-2)[GalNAc(a1-3)]Gal(b1-4)[Fuc(a1-3)]GlcNAc
Outline: as §1

[2] = target: Fuc(a1-2)[GalNAc(a1-4)]Gal(b1-4)GlcNAc
Outline: as §1

[3] = target: Fuc(a1-2)[GalNAc(b1-3)]Gal
Outline: as §1

Gal(a1-3)Gal = target: Gal(a1-3)Gal
Outline: as §1

Gal(a1-3)Gal(b1-4)Glc = target: Gal(a1-3)Gal(b1-4)Glc
Outline: as §1

Gal(a1-4)Gal(b1-4)GlcNAc = target: Gal(a1-4)Gal(b1-4)GlcNAc
Outline: as §1

[4] = target: Gal(b1-3)[Fuc(a1-4)]GlcNAc(b1-3)Gal(b1-4)GlcNAc
Outline: as §1

[5] = target: Gal(b1-3)[Fuc(a1-4)]GlcNAc(b1-3)Gal(b1-4)[Fuc(a1-3)]GlcNAc
Outline: as §1

[6] = target: Gal(b1-4)GlcNAc(a1-6)Gal(b1-4)GlcNAc
Outline: as §1

[7] = target: Gal(b1-4)GlcNAc(b1-3)Gal(b1-4)[Fuc(a1-3)]GlcNAc(b1-3)Gal(b1-4)[Fuc(a1-3)]GlcNAc
Outline: as §1

[8] = target: Gal(b1-4)GlcNAc(b1-3)GalNAc
Outline: as §1

[9] = target: Gal(b1-4)GlcNAc(b1-3)[Gal(b1-4)GlcNAc(b1-6)]Gal(b1-4)GlcNAc
Outline: as §1

[10] = target: Gal(b1-4)GlcNAc(b1-6)Gal(b1-4)GlcNAc
Outline: as §1

GalNAc(a1-3)Gal = target: GalNAc(a1-3)Gal
Outline: as §1

GalNAc(b1-3)Gal = target: GalNAc(b1-3)Gal
Outline: as §1

[11] = target: GalNAc(b1-3)Gal(a1-4)Gal(b1-4)GlcNAc
Outline: as §1

GalNAc(b1-3)GalNAc = target: GalNAc(b1-3)GalNAc
Outline: as §1

[12] = target: GlcNAc(b1-3)Gal(b1-4)GlcNAc
Outline: as §1

[13] = target: Man(a1-2)Man(a1-2)Man(a1-6)[Man(a1-3)]Man
Outline: as §1

Man(a1-2)Man(a1-3)Man = target: Man(a1-2)Man(a1-3)Man
Outline: as §1

[14] = target: Man(a1-2)Man(a1-3)[Man(a1-6)]Man(a1-6)[Man(a1-2)Man(a1-3)]Man(b1-4)GlcNAc(b1-4)GlcNAc
Outline: as §1

[15] = target: Neu5Ac(a2-3)Gal(b1-3)[Fuc(a1-4)]GlcNAc
Outline: as §1

[16] = target: Neu5Ac(a2-3)Gal6S(b1-4)GlcNAc
Outline: as §1

[17] = target: Neu5Ac(a2-3)GalNAc(b1-4)GlcNAc
Outline: as §1

[18] = target: Neu5Ac(a2-6)Gal(b1-4)GlcNAc6S
Outline: as §1

[19] = target: Neu5Ac(a2-8)Neu5Ac(a2-8)Neu5Ac(a2-8)Neu5Ac(a2-3)[GalNAc(b1-4)]Gal(b1-4)Glc
Outline: as §1

[20] = target: Fuc(a1-2)Gal(b1-4)GlcNAc(b1-3)Gal(b1-4)GlcNAc
Outline: as §1

[21] = target: Fuc(a1-2)Gal(b1-4)GlcNAc(b1-3)Gal(b1-4)GlcNAc(b1-2)Man(a1-3)[Fuc(a1-2)Gal(b1-4)GlcNAc(b1-3)Gal(b1-4)GlcNAc(b1-2)Man(a1-6)]Man(b1-4)GlcNAc(b1-4)GlcNAc
Outline: as §1

[22] = target: Fuc(a1-2)Gal(b1-4)GlcNAc(b1-3)Gal(b1-4)GlcNAc(b1-3)Gal(b1-4)GlcNAc
Outline: as §1

[23] = target: Fuc(a1-2)Gal(b1-4)GlcNAc(b1-3)GalNAc
Outline: as §1

[24] = target: Fuc(a1-2)Gal(b1-4)GlcNAc(b1-6)GalNAc
Outline: as §1

[25] = target: Fuc(a1-2)Gal(b1-4)[Fuc(a1-3)]GlcNAc(b1-2)Man(a1-3)[Fuc(a1-2)Gal(b1-4)[Fuc(a1-3)]GlcNAc(b1-2)Man(a1-6)]Man(b1-4)GlcNAc(b1-4)[Fuc(a1-6)]GlcNAc
Outline: as §1

[26] = target: Fuc(a1-2)Gal(b1-4)[Fuc(a1-3)]GlcNAc(b1-2)[Fuc(a1-2)Gal(b1-4)[Fuc(a1-3)]GlcNAc(b1-4)]Man(a1-3)[Fuc(a1-2)Gal(b1-4)[Fuc(a1-3)]GlcNAc(b1-2)Man(a1-6)]Man(b1-4)GlcNAc(b1-4)GlcNAc
Outline: as §1

[27] = target: Fuc(a1-2)Gal(b1-4)[Fuc(a1-3)]GlcNAc(b1-3)Gal(b1-4)[Fuc(a1-3)]GlcNAc
Outline: as §1

[28] = target: Fuc(a1-2)Gal(b1-4)[Fuc(a1-3)]GlcNAc(b1-3)Gal(b1-4)[Fuc(a1-3)]GlcNAc(b1-3)Gal(b1-4)[Fuc(a1-3)]GlcNAc
Outline: as §1

[29] = target: Fuc(a1-2)[Gal(a1-3)]Gal(b1-3)GalNAc(b1-3)Gal(a1-4)Gal(b1-4)Glc
Outline: as §1

[30] = target: Fuc(a1-2)[Gal(a1-3)]Gal(b1-3)GlcNAc(b1-2)Man(a1-3)[Fuc(a1-2)[Gal(a1-3)]Gal(b1-3)GlcNAc(b1-2)Man(a1-6)]Man(b1-4)GlcNAc(b1-4)[Fuc(a1-6)]GlcNAc
Outline: as §1

[31] = target: Fuc(a1-2)[Gal(a1-3)]Gal(b1-4)[Fuc(a1-3)]GlcNAc(b1-3)GalNAc
Outline: as §1

[32] = target: Fuc(a1-2)[GalNAc(a1-3)]Gal(b1-4)GlcNAc(b1-3)Gal(b1-4)GlcNAc(b1-3)Gal(b1-4)GlcNAc
Outline: as §1

[33] = target: Fuc(a1-3)[Gal(b1-4)]GlcNAc(b1-3)Gal(b1-4)[Fuc(a1-3)]GlcNAc(b1-3)Gal(b1-4)[Fuc(a1-3)]GlcNAc
Outline: as §1

Gal(b1-3)GalNAc = target: Gal(b1-3)GalNAc
Outline: as §1

[34] = target: Gal(b1-3)GlcNAc(a1-3)Gal(b1-4)GlcNAc
Outline: as §1

[35] = target: Gal(b1-3)GlcNAc(b1-3)Gal(b1-4)[Fuc(a1-3)]GlcNAc
Outline: as §1

[36] = target: Gal(b1-3)GlcNAc(b1-3)GalNAc
Outline: as §1

[37] = target: Gal(b1-3)GlcNAc(b1-6)[Gal(b1-3)]GalNAc
Outline: as §1

[38] = target: Gal(b1-3)[Fuc(a1-4)]GlcNAc(b1-3)Gal(b1-3)[Fuc(a1-4)]GlcNAc
Outline: as §1

[39] = target: Gal(b1-3)[Neu5Ac(a2-6)]GalNAc
Outline: as §1

[40] = target: Gal(b1-4)GalNAc(b1-3)[Fuc(a1-2)]Gal(b1-4)GlcNAc
Outline: as §1

Gal(b1-4)Glc = target: Gal(b1-4)Glc
Outline: as §1

Gal(b1-4)GlcNAc(b1-2)Man = target: Gal(b1-4)GlcNAc(b1-2)Man
Outline: as §1

[41] = target: Gal(b1-4)GlcNAc(b1-3)Gal(b1-4)GlcNAc(b1-3)[Gal(b1-4)GlcNAc(b1-3)Gal(b1-4)GlcNAc(b1-6)]GalNAc
Outline: as §1

Gal4S(b1-4)GlcNAc = target: Gal4S(b1-4)GlcNAc
Outline: as §1

B1: CBM32-5 (Clostridium perfringens) (protein)
chain: MGSSHHHHHHSSGLVPRGSHMASALPQGNMKATATSEHPDVGNEGLAKFAIDGKENTIWHTKYNPVEELPQSITLELGGSYEINKFTYLPRSGAKNGNITKYELHVSEDGNNFRKISEGNWDDSGSLKTLKFNSTKATHVKLVALEGVGGFASAAELNVFA
Q: Which results are given for B1?
A: glycan array binding signal (z-score) (Fuc(a1-2)Gal(b1-4)Glc6S): -0.037; glycan array binding signal (z-score) [1]: -0.639; glycan array binding signal (z-score) [2]: 9.74; glycan array binding signal (z-score) [3]: 6.11; glycan array binding signal (z-score) (Gal(a1-3)Gal): -0.718; glycan array binding signal (z-score) (Gal(a1-3)Gal(b1-4)Glc): 2.12; glycan array binding signal (z-score) (Gal(a1-4)Gal(b1-4)GlcNAc): 0.124; glycan array binding signal (z-score) [4]: -0.65; glycan array binding signal (z-score) [5]: -0.543; glycan array binding signal (z-score) [6]: 0.343; glycan array binding signal (z-score) [7]: -0.59; glycan array binding signal (z-score) [8]: 0.285; glycan array binding signal (z-score) [9]: 3.1; glycan array binding signal (z-score) [10]: 0.749; glycan array binding signal (z-score) (GalNAc(a1-3)Gal): 2.91; glycan array binding signal (z-score) (GalNAc(b1-3)Gal): 4.11; glycan array binding signal (z-score) [11]: 1.22; glycan array binding signal (z-score) (GalNAc(b1-3)GalNAc): 0.845; glycan array binding signal (z-score) [12]: -0.249; glycan array binding signal (z-score) [13]: -0.584; glycan array binding signal (z-score) (Man(a1-2)Man(a1-3)Man): -0.091; glycan array binding signal (z-score) [14]: -0.536; glycan array binding signal (z-score) [15]: -0.236; glycan array binding signal (z-score) [16]: -0.395; glycan array binding signal (z-score) [17]: -0.526; glycan array binding signal (z-score) [18]: -0.183; glycan array binding signal (z-score) [19]: -0.621

B2: LecB PA7 (Pseudomonas aeruginosa) (protein)
chain: MATQGVFTLPANTRFGVTAFANSSATQTVKVLVNNETAATFTGQSTNNAVIGSQVLNSGGGGKVQIQVSVNGRSSDLVSAQVILANELNVALVGSEDSTDNDYNDAVVVINWPLG
Q: Which results are given for B2?
A: glycan array binding signal (z-score) (Fuc(a1-2)Gal(b1-4)Glc6S): 1.89; glycan array binding signal (z-score) [20]: 3.5; glycan array binding signal (z-score) [21]: 10.1; glycan array binding signal (z-score) [22]: 3.71; glycan array binding signal (z-score) [23]: 0.923; glycan array binding signal (z-score) [24]: 0.819; glycan array binding signal (z-score) [25]: 5.18; glycan array binding signal (z-score) [26]: -0.08; glycan array binding signal (z-score) [27]: 4.93; glycan array binding signal (z-score) [28]: 4.08; glycan array binding signal (z-score) [29]: -0.43; glycan array binding signal (z-score) [30]: 0.145; glycan array binding signal (z-score) [31]: 0.197; glycan array binding signal (z-score) [32]: -0.381; glycan array binding signal (z-score) [2]: 1.57; glycan array binding signal (z-score) [33]: 3.54; glycan array binding signal (z-score) (Gal(b1-3)GalNAc): -0.403; glycan array binding signal (z-score) [34]: -0.51; glycan array binding signal (z-score) [35]: 1.8; glycan array binding signal (z-score) [36]: -0.499; glycan array binding signal (z-score) [37]: -0.412; glycan array binding signal (z-score) [38]: 3.31; glycan array binding signal (z-score) [5]: 3.44; glycan array binding signal (z-score) [39]: -0.511; glycan array binding signal (z-score) [40]: -0.478; glycan array binding signal (z-score) (Gal(b1-4)Glc): -0.502; glycan array binding signal (z-score) (Gal(b1-4)GlcNAc(b1-2)Man): -0.495; glycan array binding signal (z-score) [41]: -0.495; glycan array binding signal (z-score) [7]: 2.05; glycan array binding signal (z-score) (Gal4S(b1-4)GlcNAc): -0.478
